The values below come from PubChem BioAssay (EPA / NIEHS).

Records with an inconclusive call do not appear. Activity calls are given as the source filed them. How the source made its calls, unless noted: active means hit-call score of the fitted dose curve at least 0.9, where 1 is the maximum; inactive means score below 0.9.

Assay [1] in a line: UKN5_HCS_SBAD2_cell_viability: Viability Assessment in the University of Konstanz (UKN) Leist Lab Neurite Outgrowth Assay in human iPSC-derived immature Dorsal Root Ganglia Neurons (UKN5) (AID 2284056). The method in brief: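 iPSC-derived immature peripheral neurons (SBAD2) seeded on Matrigel with CHIR99021, SU5402 and DAPT, dosed 1 h later for 24 h. Viability from Hoechst H-33342 and calcein-AM live staining, high-content imaging; bidirectional fit versus DMSO.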

Assay [2] can be described thus: UKN5_HCS_SBAD2_neurite_outgrowth: University of Konstanz (UKN) Leist Lab Neurite Outgrowth Assay in human iPSC-derived immature Dorsal Root Ganglia Neurons (UKN5) (AID 2284070). Conditions: actives raise or lower the signal. The method in brief: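 Thaw, seed on Matrigel (100.000 cells/cm2), dose 1 h later; at 23 h live-stain with H-33342 and calcein-AM for 60 min; image at 24 h. Neurite area fitted bidirectionally vs DMSO.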

The nature of assay [3]: UKN2_HCS_IMR90_neural_migration: University of Konstanz (UKN) Leist Lab Neural Crest Cell Migration Assay in human induced IMR90 Pluripotent Stem Cells (UKN2) (AID 2284204). Conditions: actives raise or lower the signal. The method in brief: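 Using a 96-well stopper format with PLO/laminin/fibronectin coating, neural crest cells from iPSC migrate in cytokine-supplemented N2-S medium; after 24 h, chemicals are applied for a further 24 h, then cells are imaged after dye staining.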

A short description of assay [4]: UKN4_HCS_LUHMES_neurite_outgrowth: University of Konstanz (UKN) Leist Lab Neurite Outgrowth Assay in human LUHMES cells (UKN4) (AID 2284206). The conditions noted are these: actives raise or lower the signal. The method in brief:
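Human LUHMES cells were differentiated for two days, replated and treated with chemicals for 24 h. Neurite outgrowth was quantified as calcein-stained neurite area by HCS imaging, fitted bidirectionally relative to DMSO.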

Assay [5] can be described thus: UKN4_HCS_LUHMES_cell_viability: Viability Assessment in the University of Konstanz (UKN) Leist Lab Neurite Outgrowth Assay in human LUHMES cells (UKN4) (AID 2284232). The method in brief: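 Cells switched to differentiation medium at day 0, replated on day 2 in medium lacking cAMP and GDNF, and compound-treated once attached. Live staining began 23.5 h later, imaging followed at 24 h.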

Assay [6] can be described thus: UKN2_HCS_IMR90_cell_viability: Viability Assessment in the University of Konstanz (UKN) Leist Lab Neural Crest Cell Migration Assay in human induced IMR90 Pluripotent Stem Cells (UKN2) (AID 2284233).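 Further: viability of neural crest cells differentiated from IMR90 iPSC measured by calcein-AM fluorescence imaging; cells exposed to compound for 24 h after a 24 h migration phase.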 Summed up:
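cMINC format, iPSC-derived neural crest (IMR90); 24 h migration (EGF/FGF, N2-S), then 24 h toxicant. Calcein-AM/H-33342 stain 30 min; fluorescence intensity by HCS; DMSO-normalised, bidirectional fitting.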

Assay [7] in a line: CCTE_Mundy_HCI_hNP1_Casp3_7: CCTE's Caspase-Glo 3/7 Assay in human neuroprogenitor cells for Apoptosis, Mundy Lab (AID 2284240). Summed up: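 Neuroepithelial-lineage stem cells from WA09 embryonic cells were treated with chemicals after 40–44 h of culture. Twenty-four hours later, caspase-3/7 activation was detected luminescently after a 30 min room-temperature reagent step, with DMSO as baseline.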

Assay [8] in a line: CCTE_Mundy_HCI_hNP1_CellTiter: CCTE's Cell Titer-Glo 2 Assay in human neuroprogenitor cells for Viability, Mundy Lab (AID 2284241; active means hit-call score of the fitted dose curve at least 0.9, where 1 is the maximum). The method in brief:
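Measures ATP content in human neural progenitors derived from WA09 embryonic cells. Read-out at 26.5 hours after dosing, with DMSO serving as the negative control and baseline.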
(In general: In ATP-based viability assays light output follows the ATP content of the culture.)

The nature of assay [9]: CCTE_Mundy_HCI_iCellGluta_NOG_NeuriteCount: CCTE's Neurite Outgrowth Assay in iCellGluta cells for Neurite Count, Mundy Lab (AID 2284342; active means hit-call score of the fitted dose curve at least 0.9, where 1 is the maximum;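 further: chemical exposure about 48 hours starting 2 hours after plating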).
Assay [10] can be described thus: CCTE_Padilla_ZF_Score.Craniofacial: CCTE's 144 Hour Post-fertilization zebrafish Assay Score for Craniofacial Malformation, Padilla Lab (AID 2284405). Summed up:
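Craniofacial defects were scored at 6 dpf by two blinded observers using stereomicroscopy. Exposure of wild-type embryos began at 6–8 hpf in sealed wells of 10% Hanks' solution at 26C, with chemical removed by rinsing at 5 dpf.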

The nature of assay [11]: CCTE_Padilla_ZF_Score.Edema: CCTE's 144 Hour Post-fertilization zebrafish Assay Score for Edema Malformation, Padilla Lab (AID 2284406). The method in brief:
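Edema scored at 6 dpf by two blinded observers under a stereo microscope, in single outbred wild-type larvae exposed from 6-8 hpf in sealed wells (Hanks', 26C, 14:10 h light) and chemical-free after a 5 dpf rinse.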

Assay [12] in a line: CCTE_Padilla_ZF_Score.Spine: CCTE's 144 Hour Post-fertilization zebrafish Assay Score for Spine Malformation, Padilla Lab (AID 2284407). The method in brief:
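Spine malformation scored at 6 dpf by two independent blinded observers under stereomicroscope, after static sealed exposure from 6–8 hpf at 26C in Hanks' solution with rinse on 5 dpf. Positive-direction fit against DMSO control.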

Assay [13] in a line: CCTE_Padilla_ZF_Score.Swim_bladder: CCTE's 144 Hour Post-fertilization zebrafish Assay Score for Swim Bladder Malformation, Padilla Lab (AID 2284408). Summed up: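 Swim bladder inflation scored at 6 dpf by two blinded observers under a stereo microscope. Exposure ran from 6–8 hpf in sealed wells of 10% Hanks' at 26C, with rinsing at 5 dpf; DMSO served as baseline.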
The nature of assay [14]: CCTE_Padilla_ZF_Score.Position: CCTE's 144 Hour Post-fertilization zebrafish Assay Score for Position, Padilla Lab (AID 2284409). The method in brief:
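Wild-type zebrafish embryos (with chorions) exposed singly from 6–8 hpf in sealed wells of Hanks' solution at 26C, rinsed at 5 dpf. At 6 dpf, blinded assessors scored abnormal water-column position by brightfield stereomicroscopy, relative to DMSO.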

A short description of assay [15]: CCTE_Padilla_ZF_Score.Living: CCTE's 144 Hour Post-fertilization zebrafish Assay Score for Viability, Padilla Lab (AID 2284410).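 Further: larval death at 6 dpf judged by absent heartbeat or coagulation.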 Summed up:
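Mortality at 6 dpf, judged as absent heartbeat or coagulation by two blinded observers, after sealed static exposure beginning at 6–8 hpf at 26C. Larvae were rinsed free of chemical at 5 dpf, and activity was fitted relative to DMSO.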

Assay [16] in a line: CCTE_Padilla_ZF_Score.General: CCTE's 144 Hour Post-fertilization zebrafish Assay Score for General Malformation, Padilla Lab (AID 2284411). Summed up:
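Malformation, death and hatching were scored at 6 dpf by two blinded observers under a stereo microscope. Embryos were dosed singly from 6-8 hpf in sealed plates of 10% Hanks' at 26C and rinsed on 5 dpf; DMSO baseline.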

The nature of assay [17]: CCTE_Padilla_ZF_Score.Tail: CCTE's 144 Hour Post-fertilization zebrafish Assay Score for Tail Malformation, Padilla Lab (AID 2284414). The method in brief:
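Tail malformations were scored at 6 dpf by two blinded assessors under a stereo microscope. Chorionated embryos had been exposed from 6-8 hpf in sealed wells of 10% Hanks' at 26 C, then rinsed free of chemical at 5 dpf.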

A short description of assay [18]: CCTE_Padilla_ZF_Score.Blood_pooling: CCTE's 144 Hour Post-fertilization zebrafish Assay Score for Blood Pooling, Padilla Lab (AID 2284415). Summed up: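 Blood pooling was scored at 6 dpf under a stereo microscope by two blinded assessors, fitted upward against DMSO. Single embryos were dosed at 6–8 hpf in 10% Hanks', kept sealed at 26C (14:10 h cycle) and rinsed at 5 dpf.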

Assay [19] can be described thus: CCTE_Padilla_ZF_Score.Any: CCTE's 144 Hour Post-fertilization zebrafish Assay Score for Any Mortality or Malformation, Padilla Lab (AID 2284416). The method in brief: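 Wild-type zebrafish embryos with chorions, one per well in 10% Hanks' from 6–8 hpf, dosed in sealed plates at 26 C, 14:10 h light:dark; rinsed at 5 dpf; blinded scoring at 6 dpf for death or malformation, versus DMSO.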

As a reminder, the AC50 is the concentration at which the activity in the assay is half-maximal. For `O.O=S(=O)([O-])[O-].[Mn+2]`, the AC50 was 18.8 µM (active) in [1] and 50 µM (active) in assay [6]. Further, the outcome in assay [2], in assay [3], in assay [4] and in assay [5] was inactive.

Take `O=C(CC(=O)C(F)(F)F)C(F)(F)F`: the result in assay [7], in assay [8], in assay [9], in assay [10], in assay [11] and in assay [12] was inactive. The result in [13], in assay [14], in assay [15], in [16], in assay [17] and in [18] was inactive. For the same molecule, in assay [19], the molecule was classed as inactive.
